Gal4-VP16 FLuc: inhibits Gal4-VP16 luciferase reporter, ROR gamma counter-screen; Drosophila S2 Gal4-VP16 UAS-luciferase, luminescence, 20 h; Potency, µM (series often up to 53.6 µM), usual class: inhibitors; hit rate 3.5% among 310,000;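 further: Gal4-VP16 expression switched on by copper sulfate through the metallothionein promoter; nearly all actives have a fitted effect of over 50% in size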
Tau ThT inhib: inhibitors of human tau fibril formation, thioflavin T binding | P10636 | recombinant tau K18 P301L, heparin-induced fibrillization, ThT fluorescence | Potency, µM (highest dose often 57.4 µM), usual class: inhibitors | hit rate 2.1% among 270,000; further: nearly all actives have a fitted effect of over 55% in size
Target sequence (P10636 561-689 P618L limits assumed): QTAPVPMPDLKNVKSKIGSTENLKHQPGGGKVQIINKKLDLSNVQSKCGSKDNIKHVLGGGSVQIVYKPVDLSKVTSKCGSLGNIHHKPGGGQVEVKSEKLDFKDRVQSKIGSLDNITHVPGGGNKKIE
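Aggregation was driven by heparin (20 uM final) acting on recombinant tau […] bearing P301L in 100 mM sodium acetate pH 7; fibrils were detected with Thioflavin T.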
Tau FP inhib: inhibitors of human tau fibril formation. P10636. K18 P301L tau heparin fibrillization, Alexa594 FP, 6 h. Potency, µM (titrated, usually from 57.7 µM), hits mostly inhibitors. hit rate 0.39% among 280,000. AID 1468; further: nearly all actives have a fitted effect of over 55% in size
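Human tau K18 […] P301L fragment, 15 uM unlabeled plus 0.24 uM Alexa 594-labeled tau (final), with compound and 20 uM heparin in 100 mM sodium acetate pH 7; 6 hr at 37 C, then Alexa 594 FP read.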
RORg inh: inhibitors of mouse ROR gamma transcriptional activity; Drosophila S2 Gal4-RORgamma UAS-luciferase reporter, 20 h; Potency, µM (highest dose often 53.6 µM), actives largely listed as inhibitors; hit rate 5.4% among 310,000; AID 2551; further: nearly all actives have a fitted effect of over 60% in size
Target sequence (P51450 whole entry, looked up, the tested form may be a part): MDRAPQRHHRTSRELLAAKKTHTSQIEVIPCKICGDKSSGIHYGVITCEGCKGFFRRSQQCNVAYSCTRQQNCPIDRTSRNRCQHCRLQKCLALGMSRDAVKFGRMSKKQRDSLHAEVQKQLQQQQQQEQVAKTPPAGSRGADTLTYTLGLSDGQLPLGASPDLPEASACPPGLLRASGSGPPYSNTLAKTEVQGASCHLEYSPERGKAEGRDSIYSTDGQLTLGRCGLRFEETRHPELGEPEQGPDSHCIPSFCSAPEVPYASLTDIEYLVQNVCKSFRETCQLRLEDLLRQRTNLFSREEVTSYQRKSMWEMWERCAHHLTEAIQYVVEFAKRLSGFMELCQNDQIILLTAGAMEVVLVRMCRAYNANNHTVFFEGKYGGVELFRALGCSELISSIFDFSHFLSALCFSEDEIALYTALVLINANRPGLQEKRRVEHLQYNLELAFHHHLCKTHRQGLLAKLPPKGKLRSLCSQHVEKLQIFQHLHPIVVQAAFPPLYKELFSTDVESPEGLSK
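Drosophila S2 cells stably expressing Gal4-DBD/mouse RORγ fusion under metallothionein promoter plus UAS-luciferase; compound 1 h, then 700 uM CuSO4 induction for 20 h at ambient temperature; inhibition read as reduced luminescence.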
Tau fluor cs: counter-screen for tau fibril formation inhibitors; tau K18 P301L (four-repeat tau fragment) Alexa594 fluorescence, heparin fibrillization; Potency, µM (highest dose often 57.7 µM); hit rate 0.93% among 280,000; AID 1463; further: nearly all actives have a fitted effect of over 55% in size
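Human K18 P301L tau (15 uM unlabeled plus 0.24 uM Alexa 594-labeled, final) in 100 mM sodium acetate pH 7 was mixed with compound and 20 uM heparin and incubated 6 hr at 37 C.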
Hits are given with their value; - = inactive; ? = inconclusive; . = no result shown; [ ] = another dose, or the depositor's remark. A selection: hits, their analogues and other compounds. The true share with any hit is near 7.3%. The call rests on the fitted dose curve; in most records, active means well fitted curve in the direction sought with a large enough effect; inconclusive means small, poorly fitted or top-dose-only effect, or another doubt; inactive means no such curve, though single readings can be large; an effect the other way counts as inactive or inconclusive.

SMILES	Gal4-VP16 FLuc	Tau ThT inhib	Tau FP inhib	RORg inh	Tau fluor cs
COc1ccc(C(=O)Nc2nc3c(s2)CCc2cc(OC)ccc2-3)cc1	.	10µM	?	.	11µM[quencher]
N#Cc1cccc(NC(=O)N2CCC3(CC2)CCN(C(=O)c2cnccn2)CC3)c1	-	.	.	-	.
COc1ccccc1N1C(C)=CC(=C(C#N)c2nc3ccccc3s2)C=C1C	?	-	?	7.1µM	?
COc1cccc(C2=CC(c3ccc(C)cc3)n3ncnc3N2)c1 (configuration not stated)	-	-	-	-	-
Cc1ccc(CNCc2cc3c(C(C)(C)C)nn(-c4ccccc4)c3[nH]c2=O)cc1	13µM	-	-	?	-
Cc1ccc(-c2ccc(=O)n(CC(=O)Nc3ccc(C)cc3Cl)n2)cc1	.	-	-	.	-
COc1ccc(C2N(C(=O)N(C)C)CCN2S(=O)(=O)c2ccc(OC)cc2)cc1 (configuration not stated)	-	.	.	-	.
COc1ccc(N2CCN(CCNC(=O)c3ccc4nc5ccccc5c(=O)n4c3)CC2)cc1	-	.	.	-	.
COc1ccc(N/C=C\C(=O)c2ccc3c(c2)OCO3)cc1OC	-	2.82µM	-	?	?
CCCn1nnc(NC(=S)NC(=O)/C=C/c2ccco2)n1	-	?	?	-	-
Cn1c(=O)c2c(nc(CN3CCC(Cc4ccccc4)CC3)n2CCN2CCOCC2)n(C)c1=O	-	-	-	-	-
C=CCNCC(=O)Nc1sc2c(c1C(=O)Nc1ccc(OC)cc1OC)CCC2	1.26µM	-	-	0.447µM	-
Cc1ccc(C(=O)NC(=S)NNC(=O)COc2ccccc2C)cc1	?	?	-	3.98µM	-
C=CCN1C(=O)N/C(=C/c2ccc(N3CCOCC3)o2)C1=O	5.01µM	7.94µM	?	7.08µM	-
COc1ccc([N+](=O)[O-])cc1/C=N/Nc1nc(N2CCCCC2)nc(N2CCCCC2)n1	-	-	-	-	-
Cn1c(=S)[nH]c2scc(-c3cccs3)c2c1=O	5µM	?	-	0.79µM	-
C=C1C(=O)OC2CC1C(OC(C)=O)CC(C)=CCCC(C)=CCC[C@@]2(C)O (some centres not stated)	?	?	-	5.6µM	-
Nc1ccccc1Nc1cc(-c2ccccc2)[nH]n1	-	14.1µM	-	-	?
COc1ccc(-c2nnc3n2N=C(c2c(OC)cccc2OC)CS3)cc1	-	.	.	-	.
COC(=O)c1[nH]c2cc(C)ccc2c1NC(=O)CN1CCOCC1	-	-	-	-	-
O=C(N/N=C/C=C/c1ccccc1)c1cccs1	2.8µM	-	-	2.8µM	-
Cc1ccc(CSc2nnc(SCC(=O)N/N=C/c3c[nH]c4ccccc34)s2)cc1	?	-	-	-	?
Cc1cc(NS(=O)(=O)c2ccc(Nc3nc(-c4ccc(O)cc4)cs3)cc2)no1	-	-	-	-	-
C[C@H]1CS(=O)(=O)CCN1/N=C\c1ccc([N+](=O)[O-])o1	-	.	.	-	.
N#Cc1cccc(NC(=O)N2CC[C@@]3(CCCN(C(=O)c4cnccn4)C3)C2)c1	-	.	.	-	.
SMILES	Gal4-VP16 FLuc	Tau ThT inhib	Tau FP inhib	RORg inh	Tau fluor cs
Cc1ccc(C(=O)O)cc1-c1ccc(/C=C2/NC(=O)N(c3ccccc3)C2=O)o1	-	28.2µM	-	?	-
O=C1N/C(=N\N=C\c2cccnc2)SC1Cc1ccc(SC(F)F)cc1 (configuration not stated)	0.708µM	-	-	0.501µM	-
COc1ccc(CNC(=O)C(=O)Nc2c3c(nn2-c2ccccc2)CSC3)cc1	.	-	-	.	-
O=C(NNc1ncnc2ccccc12)c1cccc(Cl)c1	-	.	-	7.1µM	-
COc1cccc(/C=N/NC(=O)c2cc3c(OC)c(OC)ccc3[nH]2)c1OC	-	7.9µM	?	-	?
COc1ccc(-n2ccn(CC(=O)Nc3ccc(C)cc3C)c(=O)c2=O)cc1	.	?	-	.	-
O=C(NC(=S)Nc1ccc(Cl)cc1)c1ccccc1	?	-	-	20µM	-
COC(=O)c1ccc(N2NC(=O)/C(=C/c3ccc(-c4ccc(Cl)c(C(=O)O)c4)o3)C2=O)cc1	-	6.3µM	?	-	?
COC(=O)c1ccc(C(=O)Nc2nc3cc(N)c(C)cc3s2)cc1	?	.	.	-	.
O=C1c2cccc3cccc(c23)C(=O)N1c1cccnc1	-	-	13µM	-	?
Cc1cnc(C(=O)NC2CC(C)(C)Cc3c2cnn3-c2cccc(F)c2)cn1 (configuration not stated)	-	.	.	-	.
O=C(N/N=C\c1c(O)ccc2ccccc12)c1ccc(S(=O)(=O)N2CCCCC2)cc1	4µM	-	?	2.5µM	?
O=C(NCCCO)c1ccc2nc(-c3ccco3)c(-c3ccco3)nc2c1	-	5µM	8.9µM	-	4.5µM[quencher]
Cc1c(CCC(=O)N2CCC[C@H]2C(=O)O)c(=O)oc2cc3oc4c(c3cc12)CCCC4	?	.	.	1.3µM	.
COc1ccc(N2CCN(C(=S)Nc3ccccc3)CC2)cc1	?	.	.	13µM	.
Cc1ccccc1OCCCN1C(=O)C(=O)c2cccc(C)c21	11µM	22µM	-	35µM	-
O=C(N/N=C/c1ccco1)c1ccc(NC(=O)c2ccccc2Cl)cc1	-	?	-	-	-
S=C(N/N=C/c1ccc2ncccc2c1)Nc1cccnc1	?	-	-	4.5µM	-
CCOc1ccccc1NC(=O)Cn1ncc2c([nH]c3ccccc32)c1=O	.	-	?	.	-
COc1ccc(-c2csc3[nH]c(=S)n(-c4ccccc4)c(=O)c23)cc1OC	3.2µM	?	-	2.5µM	-
Cc1cccc(NC(=S)NC(=O)C2CC2)c1	?	.	.	7.9µM	.
Fc1cccc(-c2nc(-c3ccncc3)no2)c1	.	-	-	.	-
COc1cc2c(cc1OC)CN(C(=O)CN1CCN(S(=O)(=O)c3ccccc3Br)CC1)CC2	-	.	.	-	.
CCc1ccc(OC)c(S(=O)(=O)Nc2ccc(Cc3ccncc3)cc2)c1	2.24µM	.	.	?	.
CCn1c(C)nc2cc(C(=O)NNC(=S)Nc3ccccc3OC)ccc21	-	-	-	13µM	-
C=CCNC(=S)Nc1sc2c(c1C(=O)OCC)CCN(C(=O)OCC)C2	6.3µM	-	-	2.5µM	-
CC1CN(C(=O)N2CCC(C(=O)NC3CCCCCC3)CC2)c2ccccc2O1 (configuration not stated)	.	-	?	.	-
CCCCc1ccc(NC(=O)CSc2nnc3[nH]c(=O)cc(C)n23)cc1	.	-	-	.	-
CC(C)N(C)C	-	.	.	-	.
COc1ccc2c(CNCc3cccs3)c(C(=O)O)n(Cc3ccccc3C)c2c1	.	-	-	.	-
